Screens as filed in PubChem.
Rows were chosen to be rich in hits. Some 6.9% of all compounds tested hit in one or more screens of this group.
PLK1 PBD inh: inhibitors of human PLK1 polo-box domain binding; P53350; Plk1 PBD binding of FITC phosphopeptide, fluorescence polarization; Potency, µM, most hits filed as inhibitors; hit rate 2.8% among 360,000; AID 720504; note: series mostly up to about 57 µM; nearly all actives have a fitted effect of over 65% in size
BAZ2B inh: blocks human BAZ2B | Q9UIF8 | Potency, µM (series often up to 114 µM), most hits filed as inhibitors | AlphaScreen BAZ2B-H3K14Ac peptide displacement | hit rate 4.4% among 360,000; note: nearly all actives have a fitted effect of over 60% in size
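Compounds, titrated to a top concentration of 110 uM, were incubated 30 min at room temperature with preformed BAZ2B/acetyl-K14 H3 peptide complex (50 nM each). Proximity signal was measured by AlphaScreen after 20 min with beads.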
VDR inh: inhibitors of human vitamin D receptor | P11473 | Potency, µM, most hits filed as inhibitors | hit rate 0.93% among 400,000 | VDR-SRC2-3 peptide fluorescence polarization, 2 h
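Measured by FP: displacement of SRC2-3 coactivator peptide from VDR by library compounds, following a two-hour ambient incubation.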
JMJD2A Tudor: blocks the human JMJD2A Tudor domain. AlphaScreen JMJD2A-Tudor / H3K4me3 peptide binding. Potency, µM (titrated, usually from 114 µM), hits mostly inhibitors. hit rate 4.4% among 390,000. O75164; note: nearly all actives have a fitted effect of over 50% in size
L3MBTL1 block: inhibitors of human L3MBTL1 | Q9Y468 | AlphaScreen L3MBTL1–H3K9me1 peptide binding | Potency, µM (doses to about 57.1 µM), actives largely listed as inhibitors | hit rate 0.66% among 230,000 | AID 485360; note: nearly all actives have a fitted effect of over 60% in size
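L3MBTL1 (50 nM) pre-complexed 30 min with biotinylated H3(1-15)K9me1 peptide (75 nM), then compounds added for 30 min at room temperature; AlphaScreen streptavidin donor/nickel chelate acceptor beads (10 ug/mL final) read after 30 min dark incubation.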
HP1b chromo inh: blocks HP1-beta chromodomain binding to methylated histone tails. P83916. AlphaScreen HP1-beta / biotin-H3K9me3 peptide binding. Potency, µM (doses to about 114 µM), hits mostly inhibitors. hit rate 0.56% among 390,000; note: nearly all actives have a fitted effect of over 70% in size
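HP1-beta protein (50 nM final) preincubated 30 min at room temperature with biotinylated H3(1-18)K9me3 peptide (50 nM) in PBS pH 7.4, 0.01% Tween-20, then compound added for 30 min. AlphaScreen streptavidin donor/nickel chelate acceptor beads (10 ug/mL final), 30 min dark, luminescence read.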
A number is an active result; i = inactive; ? = inconclusive; nt = no result given; ! = not confirmed by another sample; [ ] = remark or other dose. Calls come from the whole dose curve; as a rule, active = well fitted curve in the direction sought with a large enough effect; inconclusive = small, poorly fitted or top-dose-only effect, or another doubt; inactive = no such curve, though single readings can be large; an effect the other way counts as inactive or inconclusive.

SMILES	PLK1 PBD inh	BAZ2B inh	VDR inh	JMJD2A Tudor	L3MBTL1 block	HP1b chromo inh
COc1ccc(C(=O)N/N=C(\C)c2ccccn2)cc1OC	i	7.9µM	i	22µM	nt	i
CCn1c(SCC(=O)Nc2ccc(C)cc2Br)nnc1-c1nonc1NC(C)=O	nt	?	i	i	nt	i
C/C(=N\NC(=O)c1cc(-c2cccc([N+](=O)[O-])c2)n[nH]1)c1ccccc1O	i	8.9µM	i	14µM	?	i
CCCCC12CN3CC(C)(CN(C1)C3c1c(C)[nH]c(=O)[nH]c1=O)C2=O (centres undefined)	nt	i	i	i	nt	i
CN(C)c1ccc(P(=O)(OC2CCCCC2)C(O)c2ccccn2)cc1 (centres undefined)	i	45µM	i	?	i	i
CC(C)(C)c1ccc(C(=O)N2CCNCC2)cc1	i	i	i	i	nt	i
COc1ccc(-c2cc(C(F)F)n3ncc(C(=O)N4CCc5ccccc54)c3n2)cc1	6.7µM	?	?	20µM	i	?
CCn1nccc1C(=O)Nc1ccccc1OC	i	i	i	i	i[2.29 µM]	i
FC(F)(F)c1cnc(C(c2ccccn2)c2ncn[nH]2)c(Cl)c1 (centres undefined)	i	2.51µM	i	15.8µM	8.91µM	i
Cc1ccccc1-c1cncnc1Nc1ccccc1	nt	nt	44.7µM	nt	nt	nt
Cc1cc(C)c[n+](-c2[nH]c(=O)sc2/C=N/N=C(\[O-])c2cccnc2)c1	i	?	i	i	nt	i
O=C(CN1C(=O)/C(=C/c2ccccc2)SC1=S)NNC(=O)c1ccccc1O	i	79µM	i	i	?	i
O=C(NC(=S)N(Cc1ccccc1)c1ccccn1)C1CC1	21.2µM	i	i	i	i	i
Cc1ccc(NCc2cccnc2)cc1	i	?	i	39.8µM	nt	i
O=C1/C(=C\c2ccc(O)c(O)c2)SC(=S)N1Cc1ccccc1	i	8.9µM	i	2.2µM	nt	10µM
Cc1nnc2sc(SCC(=O)Nc3cccc(Cl)c3)nn2c1=O	i	40µM	i	?	nt	i
COc1ccc(N2CCN(c3ncnc4scc(-c5ccc(C)cc5)c34)CC2)cc1	i	11µM	i	25µM	nt	?
Cc1nn(Cc2ccccc2)c2c1C(c1ccc(Cl)cc1)C(C#N)=C(N)O2 (centres undefined)	27µM	i	?	i	i	i
O=C(NCc1ccccc1)c1cnc(N2CCCCC2)c2ccccc12	nt	i	i	i	nt	i
CCC1CN(C(=O)N2CCC(C(=O)Nc3cc(C)ccc3C)CC2)c2ccccc2O1 (centres undefined)	nt	79.4µM	i	?	nt	i
CC1CCN(c2ccc(C(=O)O)cc2N)CC1	i	50µM	i	i	i	i
Cc1sc(N)c(C(=O)c2cccc(C(F)(F)F)c2)c1C	nt	nt	25µM	nt	nt	nt
COC(=O)[C@@H](NC(=O)O[C@H]1C(=O)c2cc(OC)ccc2O[C@@H]1c1ccc(OC)c(Br)c1)C(C)C	nt	nt	i	nt	nt	nt
CCOC(=O)C1=C(c2ccccc2)OC(N)=C(C#N)C1c1ccc(Br)s1 (centres undefined)	i	i	i	i	i	i
CCOC(=O)c1cc2c(=O)n3ccccc3nc2n(Cc2ccco2)c1=NC(=O)c1cccc(C)c1	nt	i	i	i	nt	i
SMILES	PLK1 PBD inh	BAZ2B inh	VDR inh	JMJD2A Tudor	L3MBTL1 block	HP1b chromo inh
CCc1ccc(-c2nc(SCC(=O)NC3CCS(=O)(=O)C3)n[nH]2)cc1 (centres undefined)	i	i	i	i	i	i
CCNC(=O)CCn1nc(-c2ccc(C)cc2)c2ccccc2c1=O	30µM	i	i	?	nt	i
COCCCNCC(=O)c1c(N)n(Cc2ccccc2)c(=O)n(C)c1=O	i	?	i	79µM	i	i
COc1ccccc1OCCCOc1ccc(/C=C2\SC(=O)NC2=O)cc1OC	?	i	i	i	i[2.29 µM]	i
O=C(/C=C/Sc1ccccc1)c1ccc(Cl)cc1	i	i	56µM	i	nt	i
COc1ccc(CN2CCc3c(c(=O)n4ncc(C(=O)N5CCN(c6ccccc6F)CC5)c4n3C)C2)cc1	nt	i	i	i	nt	i
COc1ccc(C)cc1Nc1n[n+](-c2ccccc2)c(-c2ccc(OC)c(OC)c2OC)s1	i	?	i	?	i	i
CCCn1cc(S(=O)(=O)c2ccc(Cl)cc2)c(=O)c2cc(OC)ccc21	2.99µM	?	?	22.4µM	nt	i
CC1CCCCN1C(=O)Cn1c(=O)n(-c2ccc(Cl)cc2)c(=O)c2c3c(sc21)CCC3 (centres undefined)	nt	i	i	i	nt	i
C(=N\Nc1nc(-c2ccccc2)cs1)/c1ccncc1	i	?	i	?	i	i
